Results: the supplement of paper PMC9262897, “Low-cost anti-mycobacterial drug discovery using engineered E. coli” (Nature Communications, 2022)
Counter-ions that a name gives are not always drawn. ± gives the standard deviation of the averaged measurements.

Columns and labels:
Test in all cases: growth (OD600 after 10 h); higher = more growth (less inhibition)
[1] = test system: E. coli TESEC Alr+ wild-type control; details: compound 0.1 mM; raw OD600 reference: median of DMSO wells 0.241, cell-free background 0.041
Description: (§1)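 TESEC Mtb Alr E. coli, or the Alr+ wild-type control, in 384-well plates with Prestwick library compounds at 0.1 mM and 1% DMSO, across arabinose induction levels of 1E3 to 1E7 nM. Growth is read as OD600 after 10 h at 37 °C in triplicate biological replicates.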

E. coli TESEC Mtb Alr [2] = details: compound 0.1 mM
Description: as §1

E. coli TESEC Mtb Asd = details: compound 0.1 mM
Description: (§2)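 TESEC E. coli strains in which the native enzyme is deleted and replaced by arabinose-inducible Mtb Asd, DapB, CysH or TrpD, each grown in its selective medium. Strains were screened against the Prestwick library at 0.1 mM and 1% DMSO in 384-well format at low and high arabinose induction. Growth is read as OD600 after 10 h in triplicate.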

E. coli TESEC Mtb DapB = details: compound 0.1 mM
Description: as §2

E. coli TESEC Mtb Alr [3] = details: compound 0.1 mM; remark: listed apart in the source
Description: (§3)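 TESEC Mtb Alr E. coli (ΔaraC ΔtolC ΔentC Δalr ΔdadX, arabinose-inducible Mtb Alr) or the Alr+ wild-type control strain, grown in defined M9-fructose medium without D-alanine in 96-well plates with Prestwick library compounds at 0.1 mM and 1% DMSO. Low Alr induction is 0.1 µM arabinose and high induction is 10 mM arabinose.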

[4] = test system: E. coli TESEC Alr+ wild-type control; details: compound 0.1 mM; raw OD600 reference: median of DMSO wells 0.49, cell-free background 0.052
Description: as §3

[5] = arabinose 1000 nM, raw OD600 reference: median of DMSO wells 0.294, cell-free background 0.041
[6] = arabinose 10000 nM, raw OD600 reference: median of DMSO wells 0.264, cell-free background 0.041
[7] = arabinose 100000 nM, raw OD600 reference: median of DMSO wells 0.201, cell-free background 0.041
[8] = arabinose 1000000 nM, raw OD600 reference: median of DMSO wells 0.193, cell-free background 0.041
[9] = arabinose 10000000 nM, raw OD600 reference: median of DMSO wells 0.146, cell-free background 0.041
[10] = arabinose induction (level): High, raw OD600 reference: median of DMSO wells 0.331, cell-free background 0.041
[11] = arabinose induction (level): Low, raw OD600 reference: median of DMSO wells 0.417, cell-free background 0.041
[12] = arabinose induction (level): High, raw OD600 reference: median of DMSO wells […], cell-free background 0.041
[13] = arabinose induction (level): Low, raw OD600 reference: median of DMSO wells 0.227, cell-free background 0.041
[14] = arabinose 100 nM, raw OD600 reference: median of DMSO wells 0.413, cell-free background 0.052
[15] = arabinose 10000000 nM, raw OD600 reference: median of DMSO wells […], cell-free background 0.052

Row | Compound | growth [1] | growth (E. coli TESEC Mtb Alr [2]; [5]) | growth (E. coli TESEC Mtb Alr [2]; [6]) | growth (E. coli TESEC Mtb Alr [2]; [7]) | growth (E. coli TESEC Mtb Alr [2]; [8]) | growth (E. coli TESEC Mtb Alr [2]; [9]) | growth (E. coli TESEC Mtb Asd; [10]) | growth (E. coli TESEC Mtb Asd; [11]) | growth (E. coli TESEC Mtb DapB; [12]) | growth (E. coli TESEC Mtb DapB; [13]) | growth (E. coli TESEC Mtb Alr [3]; [14]) | growth (E. coli TESEC Mtb Alr [3]; [15]) | growth [4]
1 | CCCCCNC(=N)N/N=C/c1c[nH]c2ccc(OC)cc12 [Tegaserod maleate] | 0.0464 ± 0.0039 | 0.047 ± 0.0021 | 0.0443 ± 0.00086 | 0.0455 ± 0.0016 | 0.0451 ± 0.0011 | 0.0474 ± 0.0038 | 0.0504 ± 0.0014 | 0.0483 ± 0.0011 | 0.0474 ± 0.0015 | 0.0486 ± 0.0013 | 0.0508 ± 0.00065 | 0.0554 ± 0.00072 | 
2 | C=C1C[C@H]2[C@@H]3C=C(C)C4=CC(=O)CC[C@]4(C)[C@H]3CC[C@]2(C)[C@@]1(OC(C)=O)C(C)=O [Melengestrol acetate] | 0.20603 ± 0.00015 | 0.281 ± 0.013 | 0.295 ± 0.011 | 0.166 ± 0.0027 | 0.176 ± 0.0085 | 0.148 ± 0.0027 | 0.213 ± 0.071 | 0.343 ± 0.11 | 0.187 ± 0.0082 | 0.211 ± 0.036 | 0.3558 ± 0.0033 | 0.142 ± 0.053 | 
3 | CCOC(=O)[C@H](CCc1ccccc1)N[C@@H](C)C(=O)N1CCC[C@H]1C(=O)O [Enalapril maleate] | 0.247 ± 0.014 | 0.296 ± 0.017 | 0.25 ± 0.0032 | 0.231 ± 0.03 | 0.174 ± 0.0046 | 0.161 ± 0.009 | 0.322 ± 0.039 | 0.373 ± 0.067 |  |  | 0.412 ± 0.011 | 0.355 ± 0.017 | 0.499 ± 0.024
4 | C=CC1=C(C(=O)O)N2C(=O)[C@@H](NC(=O)/C(=N\OCC(=O)O)c3csc(N)n3)[C@H]2SC1 [Cefixime] | 0.0395 ± 0.00093 | 0.0377 ± 0.0006 | 0.0408 ± 0.00017 | 0.03693 ± 0.00032 | 0.0407 ± 0.00045 | 0.04003 ± 0.00021 | 0.0679 ± 0.013 | 0.048 ± 0.004 |  |  | 0.0456 ± 0.00035 | 0.054 ± 0.001 | 0.0448 ± 0.00017
5 | CC[C@@]1(O)C(=O)OCc2c1cc1n(c2=O)Cc2cc3c(CN(C)C)c(O)ccc3nc2-1 [Topotecan] | 0.235 ± 0.0064 | 0.271 ± 0.01 | 0.271 ± 0.0034 | 0.345 ± 0.039 | 0.127 ± 0.0043 | 0.183 ± 0.015 | 0.214 ± 0.029 | 0.317 ± 0.044 |  |  | 0.393 ± 0.0043 | 0.269 ± 0.0042 | 0.483 ± 0.024
6 | CC[C@H](C)C(=O)O[C@H]1C[C@@H](C)C=C2C=C[C@H](C)[C@H](CC[C@@H]3C[C@@H](O)CC(=O)O3)[C@H]21 [Lovastatin] | 0.256 ± 0.0052 | 0.307 ± 0.01 | 0.0518 ± 0.002 | 0.21 ± 0.017 | 0.0567 ± 0.013 | 0.139 ± 0.0042 | 0.276 ± 0.026 | 0.35 ± 0.065 | 0.163 ± 0.018 | 0.192 ± 0.023 | 0.43 ± 0.018 | 0.148 ± 0.042 | 
7 | O=C(CCCCCCC(=O)Nc1ccccc1)NO [Vorinostat] | 0.253 ± 0.0073 | 0.295 ± 0.0062 | 0.238 ± 0.0041 | 0.164 ± 0.012 | 0.153 ± 0.0023 | 0.124 ± 0.011 | 0.195 ± 0.028 | 0.335 ± 0.061 |  |  | 0.415 ± 0.01 | 0.3 ± 0.021 | 0.495 ± 0.099
8 | Cc1c(N)c(=O)n(-c2ccccc2)n1C [Ampyrone] | 0.25 ± 0.0062 | 0.289 ± 0.008 | 0.267 ± 0.019 | 0.217 ± 0.02 | 0.187 ± 0.0029 | 0.146 ± 0.007 | 0.368 ± 0.033 | 0.446 ± 0.01 |  |  | 0.414 ± 0.0049 | 0.3598 ± 0.0033 | 0.457 ± 0.017
9 | O=S(=O)(O)CCS [Mesna] | 0.2377 ± 0.0019 | 0.282 ± 0.0091 | 0.28 ± 0.0078 | 0.193 ± 0.012 | 0.206 ± 0.016 | 0.13 ± 0.0052 | 0.341 ± 0.079 | 0.371 ± 0.058 |  |  | 0.4246 ± 0.0021 | 0.337 ± 0.0046 | 0.513 ± 0.074
10 | CN(C)c1nc(N(C)C)nc(N(C)C)n1 [Altretamine] | 0.251 ± 0.0091 | 0.315 ± 0.018 | 0.254 ± 0.0079 | 0.209 ± 0.0047 | 0.176 ± 0.008 | 0.163 ± 0.009 | 0.475 ± 0.017 | 0.436 ± 0.037 |  |  | 0.404 ± 0.017 | 0.317 ± 0.02 | 0.618 ± 0.023
11 | CC(=O)Oc1cc(C(C)C)c(OCCN(C)C)cc1C [Moxisylyte hydrochoride] | 0.219 ± 0.0037 | 0.245 ± 0.055 | 0.273 ± 0.0074 | 0.179 ± 0.017 | 0.155 ± 0.003 | 0.14 ± 0.00075 | 0.297 ± 0.046 | 0.441 ± 0.041 | 0.171 ± 0.0028 | 0.247 ± 0.053 | 0.41 ± 0.0064 | 0.242 ± 0.13 | 
12 | O=C1c2cccc(O)c2C(=O)c2c(O)cccc21 [1,8-Dihydroxyanthraquinone] | 0.132 ± 0.0039 | 0.15 ± 0.013 | 0.0699 ± 0.015 | 0.138 ± 0.0019 | 0.0486 ± 0.0032 | 0.153 ± 0.0021 | 0.187 ± 0.013 | 0.147 ± 0.0069 | 0.189 ± 0.0068 | 0.255 ± 0.067 | 0.361 ± 0.0048 | 0.218 ± 0.013 | 
13 | C[C@H](CCC(=O)O)[C@H]1CC[C@H]2[C@@H]3C(=O)C[C@@H]4CC(=O)CC[C@]4(C)[C@H]3CC(=O)[C@]12C [Dehydrocholic acid] | 0.252 ± 0.0042 | 0.252 ± 0.062 | 0.25 ± 0.012 | 0.186 ± 0.022 | 0.183 ± 0.0057 | 0.138 ± 0.0079 | 0.329 ± 0.068 | 0.33 ± 0.07 | 0.196 ± 0.0059 | 0.236 ± 0.04 | 0.406 ± 0.0045 | 0.3 ± 0.0058 | 
